HT1080 IDH1KD tx = HT-1080 IDH1 knockdown cell toxicity (counter line). Potency, µM (top dose mostly 46.1 µM), without a hit: top-dose activity, negative = toxicity, hits mostly cytotoxic. 360,000 tested, 2% active. HT-1080 IDH1 knockdown viability, ATP luminescence, 48 h;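 also: potency is read from the fitted curve at half-maximal effect; 0% = DMSO wells and -100% = cell-free medium wells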
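Luminescent ATP read-out (CellTiter-Glo, 10 min at room temperature) after 48 h compound exposure at 37 °C gave viability of IDH1-knockdown HT-1080 cells. Activity was normalised to DMSO and cell-free wells, then fitted as concentration-response curves.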
DT40 TDP1 no CPT = qHTS for Inhibitors of human tyrosyl-DNA phosphodiesterase 1 (TDP1): qHTS in cells in absence of CPT; DT40 Tdp1-/- hTDP1 cells, no CPT, ATP luminescence, 48 h; Potency, µM (series often up to 46.2 µM), for the others: top-dose activity change, negative = growth inhibition, hits mostly inhibitors; 420,000 tested, 15% active; AID 686978, 2013; also: potency is read from the fitted curve at half-maximal effect; nearly all actives have a fitted effect of over 55% in size
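Luminescent ATP content (CellTiter-Glo) served as the growth readout. Knockout chicken DT40 cells expressing human TDP1 were exposed to compounds without camptothecin for a minimum 48 hr at 37 °C.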
ELG1 repair inh = ELG1-dependent DNA repair inhibition | AID 504467 | Potency, µM (highest dose often 46.1 µM), for inactives: at the top dose activity change, negative = inhibition, actives largely listed as inhibitors | 330,000 tested, 2.3% active | HEK293T ELG1-luciferase reporter, luminescence, 16 h; DNA damage induced by 5-fluorouridine; also: potency is read from the fitted curve at half-maximal effect; nearly all actives have a fitted effect of over 55% in size
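In this reporter screen, reduction of luminescence relative to DMSO vehicle indicated activity. Compounds and 5-fluorouridine were added together to 2,000 cells per well, incubated for 16 hr at 37 °C, then developed with ONE-Glo.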
DT40 TDP1 CPT = growth inhibition of DT40 Tdp1-/-;hTDP1 cells with camptothecin (screen for TDP1 inhibitors); 420,000 tested, 12% active; chicken DT40 Tdp1-/-;hTDP1 cells + 20 nM CPT, ATP luminescence, 48 h; Potency, µM (series often up to 46.2 µM), inactives show at the top dose activity change, negative = growth inhibition, actives largely listed as inhibitors; AID 686979; also: potency is read from the fitted curve at half-maximal effect; nearly all actives have a fitted effect of over 55% in size
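Chicken DT40 Tdp1-/- cells stably complemented with human TDP1 were seeded at 400 cells/well in medium containing 20 nM camptothecin, exposed to pin-transferred compounds, and grown at 37 °C for at least 48 hr. Viability was read as ATP luminescence.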
IL-1B inflam inh = blocks inflammasome-driven IL-1 beta release. THP-1 LPS/ATP IL-1B secretion, AlphaLISA, 16 h; active compounds read low. activity change, % at 57.5 µM. 360,000 tested, 4.7% active. AID 743279; in the data active = activity change below about -50%; inconclusive = mostly about -30% to -49%
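THP-1 cells pretreated 1 hr with compounds (up to 57.5 uM final), then stimulated with LPS (250 ng/mL final) plus ATP (1.25 mM final); secreted IL-1B measured by AlphaLISA after 16 hr, decreased signal indicating inhibition.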
HT1080NT lethal = kills 2HG-producing HT-1080-NT fibrosarcoma cells | HT-1080-NT fibrosarcoma viability, CellTiter-Glo ATP luminescence, 48 h | Potency, µM (doses to about 46.1 µM), for inactives: at the highest dose activity, negative = less viability, usual class: cytotoxic | 360,000 tested, 1.6% active;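 also: NT is the 2HG producing partner of a matched IDH1 knockdown line; potency is read from the fitted curve at half-maximal effect; 0% = DMSO-treated cells and -100% = media-only wells without cells; nearly all actives have a fitted effect of over 55% in size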
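A 48-hour cytotoxicity screen used HT-1080-NT cells plated 2 hours before compound delivery. ATP-based CellTiter-Glo luminescence measured viability, normalized to DMSO and no-cell controls.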
An asterisk follows results filed as active; i = inactive; ? = inconclusive; · = not tested or not shown; [ ] = remark or other dose. This is a sample that favours compounds with a hit; in the whole collection about 19% have one here. Unless noted, calls follow the shape of the dose curve; as a rule, active = well fitted curve in the direction sought with a large enough effect; inconclusive = small, poorly fitted or top-dose-only effect, or another doubt; inactive = no such curve, though single readings can be large; an effect the other way counts as inactive or inconclusive. Unless noted, % is scaled to controls: 0 for no effect and ±100 for the full control effect.

SMILES | HT1080 IDH1KD tx | DT40 TDP1 no CPT | ELG1 repair inh | DT40 TDP1 CPT | IL-1B inflam inh | HT1080NT lethal
CCN(CC)C(=O)Cn1c(=O)n(-c2ccc(C)c(C)c2)c(=O)c2c3c(sc21)CCCCC3 | · | -8% | · | 5% | · | ·
CN1CCN(c2nc3cc(C(F)(F)F)ccc3n3cccc23)CC1 | 23µM* | 21µM* | · | ? | ? | ?
CN=C(NC)NCc1ccccc1 | · | 6% | · | -1% | · | ·
CC(C)n1c(-c2ccco2)csc1=Nc1cccnc1 | ? | ? | ? | 11µM* | 0 | ?
COC(=O)c1c(NC2=NS(=O)(=O)c3ccccc32)sc2c1CCC(C(C)(C)C)C2 (stereo not given) | 16% | 15µM* | · | 18µM* | 20 | 5%
O=C(CCn1ccc2cc(S(=O)(=O)N3CCCC3)ccc21)NCc1cccc(F)c1 | 0% | ? | 0% | ? | 12 | 0%
Cn1c(NCc2ccccc2)nc2cc(-c3ccccc3)sc2c1=O | 2% | ? | · | ? | 51 | 9%
Cc1cc2ncn(S(=O)(=O)c3ccc(S(N)(=O)=O)cc3)c2cc1C | -2% | -36% | · | -13% | 16 | 7%
Cc1ccc2c(CC(=O)Nc3c(C(=O)c4ccc(F)cc4)oc4ccccc34)coc2c1 | · | -20% | · | -1% | · | ·
CC(C)(C)c1ccc(NC(=O)COC(=O)C2(C)CC2(Cl)Cl)cc1 (stereo not given) | -11% | 23µM* | ? | ? | -7 | -15%
COc1ccc2c(c1)[C@H]1[C@H](CO2)[C@H](c2ccccc2)[C@]2(C)C(=O)Nc3ccc(Cl)cc3C(=O)N12 | -11% | ? | · | 18µM* | -54* | -8%
COc1ccc(Br)cc1CSC(=N)N | -16% | ? | -24% | ? | -88* | -15%
CC(C)c1nn2c(=O)cc(COC(=O)c3cccc(NC(=O)c4cccs4)c3)nc2s1 | · | -27% | · | -3% | · | ·
Cc1ccc(S(=O)(=O)Nc2ccc(N3CCN(C)CC3)nc2)cc1 | -3% | -11% | -1% | -3% | -65* | 0%
CCC(=O)N1CC2(CC(c3cccc(NC(=O)COc4ccc(Cl)cc4)c3)=NO2)C[C@@H]1C(N)=O (stereo not given in full) | · | · | -10% | · | · | ·
CN(CC(=O)Nc1ccc(F)cc1)C(=O)c1ccc(OCc2cn3ccccc3n2)cc1 | -4% | ? | 2% | ? | 42 | -3%
COc1ccc(N2CCN(C(=O)c3ccc(Oc4ccc(C(F)(F)F)cn4)cc3)CC2)cc1 | -16% | 23µM* | ? | ? | -3 | 6%
CCOc1ccc(N2CC(NC(=O)c3ccc4c(c3)OCO4)CC2=O)cc1 (stereo not given) | · | -10% | · | -14% | · | ·
CC(C)CN(CC(C)C)CC(O)COc1ccc([N+](=O)[O-])cc1 (stereo not given) | 1% | 18µM* | -1% | ? | ? | -4%
CCc1nn(CC(=O)Nc2ccc(NC(C)=O)cc2)c(=O)c2cc3sccc3n12 | · | -21% | · | -21% | · | ·
CC(=O)Nc1ccc(S(=O)(=O)NCC2CCC(C(=O)N3CC(C)CC(C)C3)CC2)cc1 (stereo not given) | -4% | ? | ? | -6% | 8 | -19%
O=C(c1ccc(S(=O)(=O)Nc2cccc(C(F)(F)F)c2)cc1)N1CCN(c2ccccc2O)CC1 | ? | 23µM* | -5% | ? | ? | -16%
CN1CCN(c2ccc([N+](=O)[O-])cc2NC(=O)c2ccco2)CC1 | 0% | -19% | -5% | -25% | -11 | -1%
Cc1cccc(CNc2nc(-c3ccc4c(c3)OCO4)nc3ccccc23)c1 | · | 23µM* | · | ? | · | ·
Cc1ccc(NC(=S)N(CCCN(C)C)Cc2cc3cc4c(cc3[nH]c2=O)OCO4)c(C)c1 | 8% | -6% | 9% | 21% | 15 | 7%
SMILES | HT1080 IDH1KD tx | DT40 TDP1 no CPT | ELG1 repair inh | DT40 TDP1 CPT | IL-1B inflam inh | HT1080NT lethal
CN1C(=O)C(CC(=O)Nc2ccc(F)cc2)N(Cc2ccco2)C1=S (stereo not given) | 22% | -14% | 10% | 8% | -7 | -5%
COc1ccc(CNC(=O)c2c3c(nc4ccccc24)C(=O)N(C2CCCCC2)C3)c(OC)c1 | · | 3% | · | -2% | · | ·
CCC(=O)OCC(=O)C1(OC(=O)CC)C(C)CC2C3CCC4=CC(=O)C=CC4(C)C3(Cl)C(O)CC21C (stereo not given) | · | -12% | · | ? | · | ·
CSCc1ccc(C(=O)NC(C)c2ccc(-n3ccnc3)cc2)cc1 (stereo not given) | 1% | -5% | 12% | -1% | 3 | 5%
O=C1[C@@H]2[C@@H]3C[C@@H]([C@H]4ON=C(c5ccc(Cl)cc5)[C@@H]34)[C@@H]2C(=O)N1C1CCCCC1 | -8% | 9.2µM* | -21% | 16µM* | -20 | -2%
COc1ccc(-c2cc(C(=O)N3CCN(S(=O)(=O)c4ccc(C)cc4)CC3)[nH]n2)cc1 | -6% | ? | -1% | ? | -20 | 10%
CSc1ncc(Cl)c(C(=O)N(Cc2ccccc2Cl)C2CCS(=O)(=O)C2)n1 (stereo not given) | · | -11% | · | -4% | · | ·
COc1cccc(CC(=O)Nc2ccc3nc(C)sc3c2)c1 | 9% | 13µM* | ? | ? | 33 | 19%
CN(C)Cc1ccccc1-c1nccc(N(C)Cc2ccco2)n1 | · | ? | · | 21µM* | · | ·
CC(C)(C)OC(=O)N1CCN(c2nc(-c3cccs3)nc3ccccc23)CC1 | 1% | 8.9µM* | · | 13µM* | · | 2%
O=C(Cc1cccc2ccccc12)NNC(=O)Nc1cccc(Cl)c1 | ? | -25% | 1% | -9% | -30 | 16µM*
O=C(Nc1ccccc1)Nc1ccc2ncoc2c1 | 0% | -15% | ? | 3% | -63* | 2%
OC1(c2cccc(C(F)(F)F)c2)CCN(c2ncnc3c2[nH]c2ccccc23)CC1 | ? | 21µM* | 4% | 23µM* | -24 | 23µM*
